Key:
Test in all cases: PBM binding z-score (relative to random genomic background probes); higher = stronger binding; sequences stand for … in GC…GCGATTGACAGCGTAGAATGAAGG
[1] = test system: FXR:RXRa (NR concentration 270 nM, RXRa partner concentration 90 nM)
In short: (§1)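 The probes on custom Agilent 4×180K protein-binding microarrays were double-stranded, with 34-nt variable regions bearing direct-repeat seeds, single-nucleotide variants, half-site ablations and random human genomic background sequences. Incubation lasted 1 h with ligand-free nuclear receptor dimers in PBS pH 7.4, 2% milk, 0.02% Triton X-100, 1 mM DTT, 0.2 mg/mL BSA and 0.4 mg/ml salmon testes DNA. Antibodies against each partner (one per run) detected bound dimers, and fluorescence scans were regression-normalized. Binding z-scores take the random background probes as reference.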

[2] = test system: LXRa:RXRa (NR concentration 270 nM, RXRa partner concentration 90 nM)
In short: as §1

[3] = test system: LXRa homodimer (NR concentration 270 nM)
In short: as §1

[4] = test system: LXRb:RXRa (NR concentration 270 nM, RXRa partner concentration 90 nM)
In short: as §1

[5] = test system: LXRb homodimer (NR concentration 270 nM)
In short: as §1

[6] = test system: PPARa:RXRa (NR concentration 270 nM, RXRa partner concentration 90 nM)
In short: as §1

[7] = test system: PPARg:RXRa (NR concentration 180 nM, RXRa partner concentration 90 nM)
In short: as §1

[8] = test system: PPARg:RXRa 270nM:90nM, anti-RXR (NR concentration 270 nM, RXRa partner concentration 90 nM)
In short: as §1

[9] = test system: PPARg:RXRa 30nM:10nM, anti-RXR (NR concentration 30 nM, RXRa partner concentration 10 nM)
In short: as §1

[10] = test system: PPARg:RXRa 90nM:30nM, anti-RXR (NR concentration 90 nM, RXRa partner concentration 30 nM)
In short: as §1

[11] = test system: PPARg:RXRa DBDmut IVT, anti-RXR (DBD mutation: RXRa K156A/R161A, NR concentration 270 nM, RXRa partner concentration 90 nM)
In short: as §1

[12] = test system: PPARg:RXRa IVT, anti-PPARg (NR concentration 270 nM, RXRa partner concentration 90 nM)
In short: as §1

[13] = test system: PPARg DBDmut:RXRa IVT, anti-PPARg (DBD mutation: PPARg1 K132A/R137A, NR concentration 270 nM, RXRa partner concentration 90 nM)
In short: as §1

[14] = test system: PPARg DBDmut IVT, anti-PPARg (DBD mutation: PPARg1 K132A/R137A, NR concentration 270 nM)
In short: as §1

[15] = test system: PPARg homodimer (NR concentration 180 nM)
In short: as §1

[16] = test system: PXR:RXRa (NR concentration 270 nM, RXRa partner concentration 90 nM)
In short: as §1

[17] = test system: PXR homodimer (NR concentration 270 nM)
In short: as §1

[18] = test system: RARa:RXR (NR concentration 270 nM, RXRa partner concentration 90 nM)
In short: as §1

[19] = test system: RARa homodimer (NR concentration 270 nM)
In short: as §1

[20] = test system: RARb:RXRa (NR concentration 270 nM, RXRa partner concentration 90 nM)
In short: as §1

| Sequence | PBM binding z-score [1] | PBM binding z-score [2] | PBM binding z-score [3] | PBM binding z-score [4] | PBM binding z-score [5] | PBM binding z-score [6] | PBM binding z-score [7] | PBM binding z-score [8] | PBM binding z-score [9] | PBM binding z-score [10] | PBM binding z-score [11] | PBM binding z-score [12] | PBM binding z-score [13] | PBM binding z-score [14] | PBM binding z-score [15] | PBM binding z-score [16] | PBM binding z-score [17] | PBM binding z-score [18] | PBM binding z-score [19] | PBM binding z-score [20] |
| --- | --- | --- | --- | --- | --- | --- | --- | --- | --- | --- | --- | --- | --- | --- | --- | --- | --- | --- | --- | --- |
| GCAGACAGGTGAAACGCAGTTAACTCAGGGTGGC | -0.413 | -0.168 | -0.315 | -0.381 | -1.38 | 0.714 | 0.486 | -0.149 | -0.977 | -0.452 | 0.917 | 0.29 | -1.71 | -0.986 | -0.869 | -0.255 | -0.841 | 0.164 | -0.965 | 0.589 |
| AGAATGAGGTTATTCAGATCAGGGAATTGCGGTC | 2.47 | 1.98 | 0.596 | 1.51 | 0.0526 | 3.31 | 1.58 | 1.96 | 0.851 | 1.27 | 3.18 | 2.64 | 0.879 | 0.0193 | 0.501 | 1.8 | 0.717 | 1.98 | 0.495 | 1.68 |
| TCATAGAGGTAAATGCTAGGTGAAAGTCCGATCT | 0.371 | 1.08 | -0.125 | 0.395 | -0.74 | 1.24 | 0.339 | 1.7 | 2.66 | 2.06 | 2.05 | 1.32 | -0.394 | -0.601 | 0.164 | 0.0496 | -0.193 | 0.932 | -0.0762 | 0.439 |
| CGTCCAAGGTCAAAGGTCAGTGAGGAGATGACGG | 8.06 | 7.01 | 4.05 | 6.21 | 1.86 | 7.08 | 10.8 | 8.98 | 8.09 | 9.57 | 4.27 | 5.57 | 0.435 | -0.522 | 6.24 | 7.08 | 2.54 | 8.87 | 5.49 | 5.85 |
| CAAACTAGGTCACCGGAAGGTCTAAGTCCGCATG | 3.99 | 3.38 | 0.494 | 2.73 | 0.609 | 5.3 | 8.5 | 7.22 | 4.98 | 6.82 | 8.57 | 9.1 | 1.59 | 1.51 | 2.47 | 2.44 | 0.0604 | 3.02 | 0.862 | 4.37 |
| TCTAGCAGGCCAGAGTGTCACTCAAGAGGTACGG | -0.276 | -0.311 | -1.03 | -0.712 | -1.41 | 0.336 | 0.89 | 1.81 | 1.93 | 1.97 | 0.735 | 0.187 | -0.515 | -1.96 | -0.804 | -0.229 | -0.833 | 0.142 | -1.77 | 0.361 |

Reference: the supplement of paper PMC6555819
